Results: the supplement of paper PMC12632987

T1: USP38, Q8NB14
T1 chain: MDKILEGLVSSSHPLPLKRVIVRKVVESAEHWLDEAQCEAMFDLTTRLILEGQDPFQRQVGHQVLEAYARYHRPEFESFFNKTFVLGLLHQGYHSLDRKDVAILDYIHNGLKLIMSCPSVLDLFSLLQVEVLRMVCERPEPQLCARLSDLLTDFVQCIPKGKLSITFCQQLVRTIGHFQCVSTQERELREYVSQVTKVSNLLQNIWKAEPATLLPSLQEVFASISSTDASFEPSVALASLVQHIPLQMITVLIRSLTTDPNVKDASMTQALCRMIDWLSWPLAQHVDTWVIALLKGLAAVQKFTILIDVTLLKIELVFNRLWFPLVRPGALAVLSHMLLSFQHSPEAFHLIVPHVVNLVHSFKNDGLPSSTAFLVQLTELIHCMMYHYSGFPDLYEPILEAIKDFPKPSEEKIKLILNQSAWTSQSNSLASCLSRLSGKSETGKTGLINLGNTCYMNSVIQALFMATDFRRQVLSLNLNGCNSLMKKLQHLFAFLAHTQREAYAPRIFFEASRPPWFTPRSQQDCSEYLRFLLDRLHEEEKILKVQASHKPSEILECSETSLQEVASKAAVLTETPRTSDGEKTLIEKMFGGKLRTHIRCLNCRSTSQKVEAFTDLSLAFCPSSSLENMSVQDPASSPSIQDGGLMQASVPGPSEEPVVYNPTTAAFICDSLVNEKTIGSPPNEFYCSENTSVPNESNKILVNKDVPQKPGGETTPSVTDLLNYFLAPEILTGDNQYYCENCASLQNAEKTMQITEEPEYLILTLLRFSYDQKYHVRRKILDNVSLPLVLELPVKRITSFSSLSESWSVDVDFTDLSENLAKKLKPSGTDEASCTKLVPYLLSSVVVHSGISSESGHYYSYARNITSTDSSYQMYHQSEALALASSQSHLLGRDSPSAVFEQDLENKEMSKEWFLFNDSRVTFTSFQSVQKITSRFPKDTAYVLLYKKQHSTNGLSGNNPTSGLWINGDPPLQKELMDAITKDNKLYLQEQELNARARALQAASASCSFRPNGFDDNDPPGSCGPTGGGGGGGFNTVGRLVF

B1: usp_38_diff_out_17_130_228 (protein)
chain: MEEEIESLKEYLEAEKKNLESVAKQAEEDYERAKKNPVTLDRVIHGLEGVATYAEDTIKEAKELIKEYPEVKEEAEKLIKVAEEAKKKAEALKKKLEALK
B2: usp_38_diff_out_17_26_242 (protein)
chain: EAEERRREARERLERLREETERALEEIDRLIAEGKFEEARKLLEETVRKATEEMTEILELAADDPELMEEALRAWDEISDRLAARYRELQAAIAAAKAAA
B3: usp_38_diff_out_17_26_241 (protein)
chain: SMEERRKEAEELLRRLEEETEKALEEIEKLIEEGKFEEARKLLDEAVDYATETATRILELAADDPELMDRALAVIGRIFDRLAEAYRRLEEARRRAEEEA
B4: usp_38_diff_out_18_121_254 (protein)
chain: KAEELAKKALELAEEIEKLSKELLKAIKEGNKEKAEELRKKLDEKIRELGRLYQELRDLHAENPHETRELLKEVNEKANKAIDEREKAETAYFEFLAEQE
B5: usp_38_diff_out_17_26_243 (protein)
chain: SAEEKRKKARELLKKLKEESEKALEEIKKLIKEGKFEEAEKLLEETVKKVTETTLEILELAADDPELVEEVLEAYDEISDKLAQAYKELQKAKKEAAAKA
B6: usp_38_diff_out_17_60_248 (protein)
chain: SAEAEAIIARLEARLEELERRLEELERRFEEAERRGDKAELEELLKELDELLGEIADLLVELAKNSELIDPETFLRLADRASELADRAFALRQRVQQALA
B7: usp_38_diff_out_17_26_237 (protein)
chain: SAEEKRKEAEKLLEELEKYVKETLEKIDKLIEEGKFEEAKKLLDELVTETTKRFTEILELAADDPELMDKALAKYDELSGQIAARYRRLEEARREAEAKA
B8: usp_38_diff_out_18_14_255 (protein)
chain: SEELEKATISNLNSLKEDVKKDTERVIKLLEKNKDDPERVKRITERANRNLAGVRTYAEEVLKEAEEKGWEEVKKAAEELLKTVDEAKKKIEEKVKEVLA
B9: usp_38_diff_out_17_35_245 (protein)
chain: SLEEKERELLERTRRAAEEALRRARELLEAAKADPSQIDRYLAEARAVLDRFLAEAADILIEAAKLEIDAEVLQEIGDIIDRASDELQAILDELEALKAA
B10: usp_38_diff_out_17_130_224 (protein)
chain: SAEEVEALKEYLEAEKKNVESVKEDAKKDFERAKKNPVTLDRVEHALEGNIKYMEETIKEAEKLKKEYPEVKEAADKLIKAAKKAKEEFEKYLKEVKALK
B11: usp_38_diff_out_17_26_235 (protein)
chain: SAEEKRKKALELLKELEKETEKELEEIEKLIKEGKFEEAEKKLDELVTKTTEKTTEILELAADDPELVEEVLKSYDKISDKIAEKYKELQEAKKKARAEA
B12: usp_38_diff_out_17_130_225 (protein)
chain: SADEVEALKEYLEAEKANIEAVAADAERDLARAKRLPVTLPRVRHALEGNIKYMEETIKEAEEIKKKYPEVAAAADALIKAARDAKAKFEAMLAEVDALE
B13: usp_38_diff_out_17_26_236 (protein)
chain: SAEERREEARRALEELRADTDAALKEIDALIKAGKFEEAQALLDKLVDDFTKRATEILELAADDPELMDEALRAIGEVADKIAAAGSRLRAARKAAREAA
B14: usp_38_diff_out_17_26_238 (protein)
chain: EAEERRKEARKLLEELKEKTEKDLEEIRKLIKEGKFEEAEKLLDETIDYVTEKSTEILELAADDDELFAEALAAIDEIFDKLAAAGKELREAKREAREKE
B15: usp_38_diff_out_17_26_239 (protein)
chain: SSEEKRKEAEKLLKEMEEKTEEALKEIDKLIAEGKFAEAQKLLDETIDYVTEKSTEILELASDDDELFEKVMEKIDKISDRLAAAGARLRAARRAARAAA
B16: usp_38_diff_out_17_60_246 (protein)
chain: SAEAEKIIKELEERLEELEKRLKELEKEFKKAKAAGDKAKLEALAKEAQALLDEIADLLVELAKNSEIIDPETFLELADRASELADRAFALLKEIQKELA
B17: usp_38_diff_out_17_130_227 (protein)
chain: SAEEIESLKEYLRAEKENLKSVKEEAKKNLERAKKNPVTLDRVSHGLEGVATYAEDTIKEAKELLKKYPEVAEEAKELIKVAEEARKEAKELLKEVEKLK
B18: usp_38_diff_out_17_60_247 (protein)
chain: SAEAEEIIERLKKRLEELEKRLEELEKRFEEAKKKGDKEELEKLLKEAKELIDEIADLLVELAKNSELIDPETFLELADRASELADRAFKLKQEIEKELA
B19: usp_38_diff_out_18_121_253 (protein)
chain: EAEKLAEEALKLAEKLKELSEELLKAIKEGDLEKAEKLKKEMEELLKELGRKYLELRDLRAEHPEETKELLKEVEKKANEAIDKYEKAERAYFEFLAEQA
B20: usp_38_diff_out_17_26_234 (protein)
chain: SAEEERRRARELLEELRRRTEEALARIRELIAAGRFAEAQALLDATVTEVTATATEIFELAADDDELLDEVNRAVGEIFDRLAAAGRELREARRAAAAAA
B21: usp_38_diff_out_17_26_230 (protein)
chain: AAEERRREARELMRELERRTAEALKEIEKLIEEGKLEEAEKKLDELVDEFTELATRLLELAADDDELFEEAVRVIDAAADRIAAAGNLLREAKKKKREEE
B22: usp_38_diff_out_17_125_220 (protein)
chain: SDEELKKKAEELLKKAEELLKQAEKALEEGAPFEEIEKLLDEAADALGELAKTLRELREKSKDPAQAAKFIKEATEKANELIDRYTELATRAFLRQAEAA
B23: usp_38_diff_out_18_14_257 (protein)
chain: SKELTEATISNLKSLKEDVKEDTERVIRLLEKNKDDPERVKRIYERAKRNLAGVEKYAKEVLKEAKENGDEELAKAAEELLKAVEEARERIEEEVKRVLA
B24: usp_38_diff_out_17_26_244 (protein)
chain: SAEERNKKARELLEELKREAEKGLEEIRKLIEAGKFEEARKKLDELVTEVTERMLEILELAADNPELMEEALAAYDEISDAIAAAYRELQEARRAAAAAA
B25: usp_38_diff_out_18_121_251 (protein)
chain: EAKKVAEEALKAAKEATKLAKELLKAIKEGKWEKAEKLDKELDKKIKEFGRLYQELRDLRSEDPEQTKPLLKEVEKEGDKMIDIYNEAGTALFLAEAERQ
B26: usp_38_diff_out_17_130_223 (protein)
chain: SEDEIEALKEYLEAEKKNIKSVAEEAEKDFERAKKHPVTLDRALHALDGVIKYYEETIEEAKKILKEYPEVKEAAEELIKTAEEAKKKAEKLKKELEKLK
B27: usp_38_diff_out_18_121_250 (protein)
chain: DGEELLRRLREALRRAEEKLRELEELLERAEEVSLEELRAALDAAADALGEAAALLREARRRLGPEYREELEEAERRLDELVDRYTELGTRLFLLEAERQ
B28: usp_38_diff_out_17_125_221 (protein)
chain: TDEELKKEIEEALKKAEELLKKAKKLLEEGAPFEEIRAELDKAADALGKLAVLLRELREKSEDKAQAAKFIKEATERANKLIDEYTKLATEAFLREAEAA
B29: usp_38_diff_out_17_26_240 (protein)
chain: SMEERRKEARKLLEEMEKRVEEDLKKIRELIKEGKFEEAEELLNKTIDYVTETSTKILELAADDDELFDEAMEAIDKISDKLAEAGKELREAKREAREKA
B30: usp_38_diff_out_18_14_256 (protein)
chain: SEELTKAEISNLESLKKSVKEDTERVIRLLEKNKDDPERVKRIYERAQRNLAGVETYAKEVLERAKKEGDEELAKAAEELLKEIEEARKRIEEKVKEVLA
B31: usp_38_diff_out_18_121_249 (protein)
chain: NPEELLEELRRALEEARRALEELEKLLENREEVSLEELREALRRAADALGRAAALLREARRRIGPEYREEIERAEKELDELVDRYTELGRELFLLEAERE
B32: usp_38_diff_out_17_26_231 (protein)
chain: SAEAARAKAEALLKELVAETDKALKEIDKLIKEGKFEEAEKLLDETVDKVTEKATEIFELAADDEALLDKANKTIGDIFDKLAARYKELQAARKAAKAAA

Target: T1, USP38, Q8NB14
Assay: median log2 fold change of GCK-ALFA target abundance (FLAG IP / Myc IP barcode read proportion) (log2 ratio); each designed protein is fused to an ALFA-tag nanobody in HEK293 cells to bring the named protein to FLAG-tagged glucokinase (GCK); Myc marks an untargeted standard; higher = target protein stabilised (more abundant)
Details: target protein: 3xFLAG-MCP-GCK-ALFA reporter; HEK293 landing pad (RPLP)
Outline: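 Binders fused to an ALFA nanobody were recombined as a library into HEK293 landing-pad cells, which were induced with 2 μg mL^−1 doxycycline and then transfected to express a FLAG-tagged target and a Myc-tagged standard. After 48 h, circular RNA barcodes recovered by anti-FLAG and anti-Myc immunoprecipitation of lysates were reverse transcribed, amplified and sequenced. Each binder's target abundance is the median log2 ratio of FLAG to Myc barcode read proportions, from barcodes present at ≥10^−7 in both replicates, binders carrying ≥3 barcodes per replicate, a 10^−6 pseudocount and pooled replicates.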

Row | Binder | median log2 fold change
1 | B1 | 0.184
2 | B2 | 0.467
3 | B3 | -0.00366
4 | B4 | -0.478
5 | B5 | -0.0758
6 | B6 | -1.11
7 | B7 | 0.259
8 | B8 | 0.0514
9 | B9 | 0.015
10 | B10 | 0.401
11 | B11 | 0.284
12 | B12 | 0.15
13 | B13 | 0.0259
14 | B14 | -0.0599
15 | B15 | -0.0256
16 | B16 | -0.51

Row | Binder | median log2 fold change
17 | B17 | 0.32
18 | B18 | 0.108
19 | B19 | -1.1
20 | B20 | -0.0515
21 | B21 | -0.167
22 | B22 | 0.167
23 | B23 | 0.0724
24 | B24 | -0.152
25 | B25 | -0.563
26 | B26 | 0.232
27 | B27 | -0.109
28 | B28 | -0.359
29 | B29 | 0.0157
30 | B30 | 0.00955
31 | B31 | -0.0715
32 | B32 | -0.439
